Measurements published in PubChem BioAssay AID720612 (Broad Institute, 2013).
Results filed as inconclusive are left out. The source made the active and inactive calls.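 The calls were made as follows: active = compounds whose fitted half-maximal viability loss lies within twice the top dose at every treatment time; inconclusive = the three treatment times give differing calls; inactive = inactive at every treatment time.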

Assay: HUVEC endothelial cell viability, late-stage follow-up, cytotoxicity control for HRAS target identification, Alamar Blue fluorescence, 8-48 h, dry powder (AID 720612)

Row | SMILES | outcome
1 | Cc1onc(C(=O)N2CCN(C(c3ccncc3)c3ccncc3)CC2)c1[N+](=O)[O-] | inactive
2 | CCC(=O)N(c1ccc(OC)c(Cl)c1)C(C(=O)NCCc1ccccc1)c1cccs1 (configuration not stated) | inactive
